Screens: PubChem, several laboratories
HIF act – HIF pathway transcriptional activation; AID 1910; activation, % at 7.5 µM (by protocol); U2OS HRE-luciferase reporter, luminescence; normalized: DMSO 0%, desferrioxamine 100%; 300,000 tested, 0.32% active;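 active = mean activation of at least 10% of the iron chelator positive control signal, with at least half of replicates also reaching 10%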
NPR2 activator – GC-B (human) receptor activation. P20594. AID 1920062. HEK293-GC-B cells, CNP EC30, cGMP TR-FRET; 0% at EC30 CNP, 100% saturating CNP. 370,000 tested, 0.11% active. activation, % at 10 µM;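 active = activation at 10 µM reaching about 35% in either raw or pattern-adjusted values, limit read from the data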
proKLK7 act – activates the human kallikrein-7 zymogen; P49862; purified proKLK7, EDANS-DABCYL substrate fluorescence; 100% is mature enzyme control, 0% vehicle; activation, % at 7 µM; 370,000 tested, 0.9% active;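 active = activation above the mean of all tested compounds plus 3 SD, computed per campaign excluding outliers beyond control limits, cut at about 13% in these data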
Target sequence (P49862 whole entry, looked up): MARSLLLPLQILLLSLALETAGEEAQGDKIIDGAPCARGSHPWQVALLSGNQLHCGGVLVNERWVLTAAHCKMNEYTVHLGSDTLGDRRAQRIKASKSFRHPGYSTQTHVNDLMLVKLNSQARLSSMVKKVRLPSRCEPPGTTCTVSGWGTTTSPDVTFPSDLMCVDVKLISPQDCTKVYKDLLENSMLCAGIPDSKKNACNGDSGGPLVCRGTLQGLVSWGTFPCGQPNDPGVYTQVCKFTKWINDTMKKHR
NPR1 activator – GC-A (human) enzyme activation | 370,000 tested, 0.14% active | activation, % at 10 µM | P16066 | AID 1671463 | HEK293 GC-A cells, cGMP TR-FRET, EC30 ANP; 0% at EC30 ANP, 100% saturating ANP; in the data active = activation above about 40%
KLK7 act conf – proKLK7 activation, confirmation | shares compounds with proKLK7 act | 3,200 tested, 68% active | purified proKLK7, EDANS-DABCYL substrate fluorescence; scaled: vehicle 0, mature enzyme 100 | activation, % at 7 µM | AID 686949;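 active = activation, as change over the incubation, above the mean of all tested compounds plus 3 SD, cut at about 13% in these data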
EDANS interfere – counter-screen for kallikrein-7 activators: EDANS-DABCYL optical interference | activation, % at 7 µM | shares compounds with proKLK7 act | AID 686952 | EDANS-DABCYL substrate fluorescence interference, no enzyme, 4 h; solvent 0%, active enzyme control 100% | 3,200 tested, 80% active;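 active = activation above the all-compound mean plus 3 SD, ignoring values outside control-based bounds, cut at about 4.8% in these data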;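 note: value is the 4 h activation minus the activation read at time zero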
EDANS interf – optically interferes with EDANS-DABCYL fluorescence, kallikrein-7 activator counter-screen | shares compounds with proKLK7 act | EDANS-DABCYL peptide fluorescence interference, no enzyme | EC50, µM | 250 tested, 20% active;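 active = compounds that raise the fluorescence signal in this interference counterscreen, with EC50 at or below 10 µM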;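 note: intact quenched peptide substrate alone read at 355 nm excitation and 520 nm emission; signal is fluorescence gain from T0 to T4 after four hours at room temperature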
Numbers without * were called inactive; i = inactive; x = not tested or not shown. This is a sample that favours compounds with a hit; in the whole collection about 1.3% have one here.

SMILES	HIF act	NPR2 activator	proKLK7 act	NPR1 activator	KLK7 act conf	EDANS interfere	others
C=Cc1ccc(C(=O)N(Cc2ccc(F)cc2)C(C(=O)N(C)C2CCCC2)c2ccc(OC)c(OC)c2)cc1 (stereo not given)	x	-14	0	-17	x	x
COc1ccc(OC)c(/C=N/NC2=NS(=O)(=O)c3ccccc32)c1	0	-2	51*	1	52*	46*
CN1C(=O)c2cccc3c(S(=O)(=O)N(C)C)ccc1c23	0	0	49*	5	66*	73*
CC(=O)Nc1ccc(S(=O)(=O)Nc2nc3ccccc3nc2-n2ccc(=NC(=O)c3ccccc3)cc2)cc1	0	1	39*	5	40*	16*	EDANS interf=i
N#Cc1cc2cc3c(cc2nc1N1CCOCC1)OCO3	1	2	18*	5	114*	123*
COC(=O)[C@]12C=CCN1[C@@H](c1ccc(Cl)cc1)c1c(c3ccccc3n1S(=O)(=O)c1ccc(C)cc1)C2	x	-4	-3	-6	x	x
CC1CCC2(CC1)CCN(CCCOC(=O)Nc1ccc3c(c1)OCO3)C2=O (stereo not given)	x	0	0	0	x	x
COc1ccc2c(C)cc(=O)oc2c1OCC(O)CN1CCOCC1 (stereo not given)	x	1	15*	-2	7	10*
Cc1cn2nc(N)c3ccccc3c2n1	x	3	1	5	x	x
CCOC(=O)c1c(C)n(C)c2ccc(OC(=O)c3ccco3)cc12	0	1	-1	-2	x	x
CC[C@H](CCC(=O)N(c1ccccc1)c1ccccc1)c1ccc(C)cc1	x	-16	0	-22	x	x
O=C(Nc1ccc2nccnc2c1)Nc1ccccc1Cl	1	5	20*	3	46*	44*
COc1ccc2c(c1)C[C@@H](CON1C(C)(C)CCCC1(C)C)N2S(=O)(=O)c1ccc(C)cc1	x	-3	x	2	x	x
CCN(CC)c1ccc(NC(=O)CSc2nc3ccccc3c(=O)n2-c2ccc(C)cc2)cc1	x	7	-1	-1	x	x
CCC(C)[C@H](NC(=O)C1COC(O)([C@H](Cc2ccccc2)NC(=O)[C@@H](NC(=O)OCc2ccccc2)C(C)C)CN1C)C(=O)N[C@H](C(=O)OC)C(C)C (stereo not given in full)	x	-3	x	1	x	x
COc1ccccc1Oc1c(C)oc2cc(OC(=O)c3ccco3)ccc2c1=O	x	3	131*	7	785*	792*
CCCC1CCC2(CC1)CCC2OC(=S)NCCc1ccc(Cl)cc1 (stereo not given)	x	-6	x	-8	x	x
N#Cc1cc(C(=O)c2ccccc2O)cn(-c2nccs2)c1=O	1	17	13*	22	25*	23*
COCCCNC(=O)C[C@H]1C[C@@]2(C(=O)OC)C(=C[C@H](COCc3ccccc3)O[C@@H]2C)N(CCc2ccc(OC)c(OC)c2)C1=O	x	3	0	2	x	x
COc1cc(C(=O)NC2CCCCN(C(C)C)C2=O)cc(OC)c1OC (stereo not given)	x	5	0	3	x	x
O=C(O)c1cc(-c2cccs2)nc2cc3c(cc12)OCCO3	0	0	30*	0	42*	50*
COc1ccc(/C=C/C(=O)OCC(=O)N2CCCCCC2)cc1OC	x	1	4	1	x	x
CC(=O)Oc1ccc2c(c1)O/C(=C\c1ccncc1)C2=O	0	x	x	x	x	x
c1ccc2c(-c3cnc4cccnn34)cncc2c1	x	0	25*	1	20*	21*
O=c1cc(-c2ccccc2)c2ccc(O)c(CN3CCCCC3)c2o1	0	-1	11	-3	x	x
SMILES	HIF act	NPR2 activator	proKLK7 act	NPR1 activator	KLK7 act conf	EDANS interfere	others
CO[C@H]([C@H](C)/C=C/N(C)C=O)[C@@H](C)C(=O)CC[C@H](C)[C@H](O)[C@H](C)[C@H]1OC(=O)/C=C/C(C)=C/C[C@H](O)C[C@@H]2C=CC[C@@H](C[C@H](OC)C(C)(O)[C@@H](OC)C[C@@H](OC)[C@@H]1C)O2 (stereo not given in full)	x	-31	x	-28	x	x
CCCCNc1nc(-c2ccccc2)cc(C(F)(F)F)c1C(N)=O	0	-4	19*	-8	-5	-5
CCN1C=C(C(=O)OC)C(c2cccc(OC)c2OC)C(C(=O)OC)=C1	0	-1	45*	0	76*	74*
Cc1cc(N2CCCC2)nc2ccc(NC(=S)NCCCN3CCC(C)CC3)cc12	1	-7	15*	1	34*	45*
Cc1cc(C)c2nc(NNC(=O)c3cc(-c4cccs4)nc4ccccc34)sc2c1	0	2	13*	1	10	12*
S=C(Nc1ccc(Br)cc1)OC1CCC12CCC(c1ccccc1)CC2 (stereo not given)	x	-7	0	1	x	x
COc1cccc(N2CC(=O)N(NC(=O)c3sc4nc(C)cc(C)c4c3N)CC2=O)c1	0	0	56*	8	16*	22*
O=C1c2ccccc2NC(c2ccncc2)N1c1ccccn1 (stereo not given)	0	-1	36*	-1	18*	29*
CC1CCN(Cc2cc(=O)oc3cc4c(cc23)CCCC4)CC1	0	14	1	8	x	x
CCc1cc2c3c(c(=O)oc2cc1O)CCCC3	-41	-1	54*	3	62*	66*
CCOC(=O)C(Cc1ccccc1)P(=O)(OCC)OCC (stereo not given)	x	-9	x	-4	x	x
CCCCCN1CCCCC(NC(=O)C2CCCCC2)C1=O (stereo not given)	x	0	-1	4	x	x
COC(=O)[C@H](C(C)C)N(CCCc1cn(Cc2ccc(C)cc2)nn1)S(=O)(=O)c1ccccc1Br	x	6	0	-1	x	x
CNS(=O)(=O)c1ccc2c3c(cccc13)C(=O)N2C	-1	6	35*	8	55*	66*
COc1cccc(-c2nnc(SCc3cc(C)ccc3C)n2Cc2ccco2)c1	x	-2	1	-5	x	x
O=c1c2[nH]c3ccc(F)cc3c2ncn1Cc1ccncc1	0	-8	1	-2	x	x
Cc1cc(C)c(C#N)c(SCC(=O)C2CC2)n1	2	-1	89*	0	121*	135*
